Bioassay records as filed in PubChem.
The list is not random: actives were taken first. Their share in the collection is about 3.5%.
ERa SRC1 inh = blocks coactivator binding to human estrogen receptor alpha | P03372 | TR-FRET ER-alpha LBD / SRC-1 peptide, estradiol-bound | inhibition, % at 25.6 µM | 86,000 compounds, 1.7% hits | AID 629; in the data active = inhibition above about 50%;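 note: 0% = receptor plus peptide control and 100% = peptide only without receptor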
CD11b adhes enh = enhancers of human CD11b/CD18 binding to fibrinogen; AID 1499; 93,000 compounds, 0.07% hits; K562 CD11b/CD18 adhesion to fibrinogen, ATPlite luminescence; activation, % at 10 µM; P05107+P11215;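 active = 10 µM primary screen giving 50% or more activity, confirmed by 40% or more on retest at that dose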
FAK blocker = inhibitors of human focal adhesion kinase; Q05397; biochemical FAK kinase activity assay; inhibition, %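 (tested at 7 µM)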; 97,000 compounds, 0.84% hits; AID 727; in the data active = inhibition above about 19%;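 note: 0% = DMSO and 100% = reference compound high control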
Target sequence (Q05397 whole entry, looked up): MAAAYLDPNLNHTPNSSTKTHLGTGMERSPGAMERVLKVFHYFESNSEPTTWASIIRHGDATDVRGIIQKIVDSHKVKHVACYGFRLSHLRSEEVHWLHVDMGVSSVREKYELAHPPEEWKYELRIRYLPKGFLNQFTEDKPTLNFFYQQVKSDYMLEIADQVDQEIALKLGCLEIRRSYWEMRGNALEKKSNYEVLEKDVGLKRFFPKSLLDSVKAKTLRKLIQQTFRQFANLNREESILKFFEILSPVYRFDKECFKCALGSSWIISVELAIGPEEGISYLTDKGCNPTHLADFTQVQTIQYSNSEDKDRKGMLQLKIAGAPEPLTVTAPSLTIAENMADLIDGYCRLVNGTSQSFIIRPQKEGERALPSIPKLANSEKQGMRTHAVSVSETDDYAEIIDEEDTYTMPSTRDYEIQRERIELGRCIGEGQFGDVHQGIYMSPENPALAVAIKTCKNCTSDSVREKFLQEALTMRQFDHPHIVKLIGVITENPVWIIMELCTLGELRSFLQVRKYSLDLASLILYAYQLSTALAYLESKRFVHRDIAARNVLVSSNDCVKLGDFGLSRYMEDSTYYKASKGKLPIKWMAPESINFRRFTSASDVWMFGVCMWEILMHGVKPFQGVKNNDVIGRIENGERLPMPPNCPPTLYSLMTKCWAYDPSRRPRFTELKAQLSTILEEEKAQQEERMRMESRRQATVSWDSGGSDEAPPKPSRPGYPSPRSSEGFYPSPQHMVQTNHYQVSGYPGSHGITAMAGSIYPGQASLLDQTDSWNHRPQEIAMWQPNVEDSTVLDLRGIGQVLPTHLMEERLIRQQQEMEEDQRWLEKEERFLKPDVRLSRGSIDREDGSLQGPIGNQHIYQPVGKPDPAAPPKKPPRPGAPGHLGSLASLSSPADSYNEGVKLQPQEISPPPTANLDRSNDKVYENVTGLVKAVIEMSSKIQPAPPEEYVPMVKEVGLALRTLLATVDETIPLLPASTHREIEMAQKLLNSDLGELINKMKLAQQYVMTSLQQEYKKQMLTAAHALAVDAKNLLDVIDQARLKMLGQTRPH
ERb SRC1 inh = blocks coactivator binding to human estrogen receptor beta | Q92731 | inhibition, % at 25.6 µM | TR-FRET ER-beta LBD / SRC1-Cy5 peptide binding; receptor agonist-loaded with 1 µM estradiol | 86,000 compounds, 1.3% hits;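 active = compounds whose percent inhibition of the receptor-coactivator binding signal exceeds about 50% in the single-dose screen, limit read from the data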;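 note: 0% = receptor plus peptide wells without compound and 100% = peptide-only wells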
Mac1 fbg inh = blocks human CD11b/CD18 adhesion to fibrinogen; 93,000 compounds, 0.54% hits; K562 CD11b/CD18 adhesion to fibrinogen, ATPlite luminescence; Mn2+ added to activate the integrin; P05107+P11215; AID 1497; inhibition, % at 10 µM;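 active = primary inhibition of 50% or more at 10 µM, then 40% or more on retest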
ERa SRC1 pot = ER-alpha (human) coactivator binding potentiation; P03372; TR-FRET ERalpha-LBD/SRC-Cy5 coactivator binding, 2 h; 100 = basal binding, no effect; coactivator binding (% of control), % at 25.6 µM; 86,000 compounds, 1.3% hits; in the data active = activity above about 200%;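 note: binding measured in presence of low estradiol as agonist stimulus; 0% = peptide alone without receptor and 100% = receptor with peptide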
The depositor's hits bear a star; . = not tested or not shown; [ ] = remark or other dose.

SMILES | ERa SRC1 inh | CD11b adhes enh | FAK blocker | ERb SRC1 inh | Mac1 fbg inh | ERa SRC1 pot
O=C(CSc1nnnn1C1CCCC1)NCc1ccc2c(c1)OCO2 | 1 | -2 | 0 | 3 | -28 | 114
CCc1ccc(/C=C/C(=O)c2cc(Br)ccc(=O)c2O)cc1 | . | -6 | -6 | . | 74* | .
CN(C)c1ccc(-c2nn3c(-c4ccccc4Cl)nnc3s2)cc1 | 72*[fluorescence artefact?] | . | 3 | 44 | . | 94
CCN(CC)c1ccc2cc(-c3nnc(-c4ccc(Br)cc4)o3)c(=O)oc2c1 | 33 | . | 2 | 33 | . | 210*
CCCCCn1c(SC(C)C(C)=O)nc2c1c(=O)[nH]c(=O)n2C (stereo not given) | 21 | -3 | 3 | -9 | -17 | 105
Cc1cc(NC(=O)c2ccc(Cl)cc2)no1 | -6 | 5 | -2 | -6 | -30 | 118
CC(=O)Nc1ccc(Nc2ccc(S(=O)(=O)C(F)(F)F)cc2[N+](=O)[O-])cc1 | . | 6 | . | . | -23 | .
CCOc1ccc2c(c1)nc(SCC(=O)c1ccc(Br)s1)n2C | . | . | 1 | . | . | .
Cc1csc2nc(CNC(=O)c3ccco3)cn12 | -8 | -3 | -1 | -8 | -23 | 112
Cc1ccc(C(=O)NN2C(=O)C3C4c5ccccc5C(c5ccccc54)[C@@H]3C2=O)cc1 (stereo not given in full) | . | 3 | . | . | 13 | .
c1ccc(-c2nn3c(-c4ccco4)nnc3s2)nc1 | -8 | 0 | 2 | 22 | 0 | 72
Cc1nn(C)c(C)c1CN(C)C(=O)c1cnn2c1NC(c1ccccc1)CC2C(F)(F)F (stereo not given) | 4 | -2 | 0 | 56* | 2 | 100
CCCn1c(C)nc2c(c1=O)c1nc3ccccc3nc1n2CCC1=CCCCC1 | 31 | 62* | 4 | 22 | 0 | 170
Cc1oc(-c2ccccc2)nc1C(=O)Nc1nccs1 | 52*[fluorescence artefact?] | 6 | 5 | 37 | -6 | 91
CCOc1ccc(-c2nnc3sc(-c4ccccc4OC)nn23)cc1 | -27 | . | -1 | 4 | . | 941*[fluorescence artefact?]
COc1cc(CNCc2ccncc2)cc(Br)c1OCc1ccccc1F | . | -7 | -8 | . | 62* | .
CCOP(=O)(OCC)C(Nc1cccc(C(F)(F)F)c1)c1ccc(Br)cc1 (stereo not given) | . | 1 | . | . | 5 | .
COC(=O)c1c(NC(=O)c2ccco2)sc(C)c1C | -6 | 1 | 0 | -5 | -8 | 133
Cc1ccccc1C(=O)N(C)Cc1ccccc1 | -5 | 2 | -3 | -9 | 3 | 109
CCc1ccc(-c2nc(CSCC(=O)N3CCN(c4ncccn4)CC3)c(C)o2)cc1 | . | -7 | 2 | . | 79* | .
CC1(c2ccccc2)NC(=O)N(CC(=O)NCCC2=CCCCC2)C1=O (stereo not given) | -2 | . | 2 | -2 | . | 94
CCCc1ccc(-c2cc(C(=O)NN3CCOCC3)c3ccccc3n2)cc1 | . | -1 | 2 | . | 7 | .
CC(CCN(C)C)OC(=O)c1ccc(C(C)c2ccccc2)o1 (stereo not given) | -1 | -2 | -3 | 4 | -8 | 120
COc1ccccc1N1CCN(S(=O)(=O)c2ccc3c4c(cccc24)C(=O)N3C)CC1 | 26 | 3 | 4 | 10 | 2 | 91
CCC(Sc1nc2cc3c(cc2c(=O)n1Cc1ccco1)OCO3)C(=O)Nc1ccccc1OC (stereo not given) | 88*[fluorescence artefact?] | 10 | 0 | 32 | -5 | 144
SMILES | ERa SRC1 inh | CD11b adhes enh | FAK blocker | ERb SRC1 inh | Mac1 fbg inh | ERa SRC1 pot
O=C(NC1CCCc2ccccc21)C1CCN(C(=O)c2sccc2-n2cccc2)CC1 (stereo not given) | -11 | 4 | . | -12 | 0 | 103
Cc1cc(C)c(S(=O)(=O)N2CCN(c3ccc([N+](=O)[O-])c(NCc4ccco4)c3)CC2)c(C)c1 | . | -1 | 2 | . | -8 | .
CCc1ccc(NC(=O)CSc2nnc(COc3ccc4c(c3)CCCC4)o2)cc1 | 0 | 21 | -1 | 2 | -24 | 107
O=C(CSc1nnc(-c2cccnc2)n1-c1ccccc1)Nc1ccc2c(c1)OCO2 | -6 | 5 | -1 | 57* | -22 | 115
Cn1c(CSc2nc3ccccc3s2)nc2ccccc21 | 4 | 0 | 1 | 7 | -18 | 282*[fluorescence artefact?]
Fc1ccc(Cn2ccc(-c3cnc(-c4ccccc4)s3)n2)cc1 | 1 | -4 | 1 | -6 | 56* | 108
CCCOc1ccc(C(=O)O/N=C(\CC)c2ccc(C)cc2)cc1 | . | -6 | . | . | 83 | .
CC(Oc1ccc(Cl)cc1Cl)C(=O)Nc1ccc(S(=O)(=O)Nc2cnc3ccccc3n2)cc1 (stereo not given) | . | 6 | -2 | . | 78* | .
C=CCn1cc(/C=N\NC(=O)c2cc3c(ccc4ccccc43)o2)c2ccccc21 | . | . | 2 | . | . | .
CCOc1ccc(CSC2=NCCN2)cc1Cl | 0 | . | 4 | -3 | . | 136
Cc1cc(Br)c2c(c1)=C(c1sc(N3CCCCCC3)nc1O)C(=O)N=2 | 74*[fluorescence artefact?] | 78 | 7 | 50 | 0 | 179
Cc1cccc(-n2c(SCCC(=O)O)nnc2-c2cccs2)c1C | 0 | -3 | -1 | 50* | -8 | 93
COc1ccc(-c2nc(C#N)c(NCCc3ccccc3)o2)cc1OC | 5 | -1 | 1 | 4 | 8 | 105
Nc1ncnc2nc(SCC(=O)N3CCN(c4ccccc4)CC3)[nH]c12 | -2 | -3 | 4 | -8 | 5 | 107
CSc1ccc(S(=O)(=O)Nc2ccc(F)cc2)cc1 | 67*[fluorescence artefact?] | 1 | 3 | -1 | 37 | 31
CCOc1cccc(-c2nnc3sc(-c4ccco4)nn23)c1 | 2 | 0 | . | 2 | 7 | 244*
CCn1nc(C)c(C(=O)Nc2cc(Oc3ccc(Cl)cc3)cc([N+](=O)[O-])c2)c1C | . | -3 | -1 | . | -2 | .
Cc1cc(C)c2cc(CN(CCN3CCCC3)C(=O)Nc3ccc(F)cc3)c(=O)[nH]c2c1 | 11 | 2 | -7 | -14 | 42 | 101
CCOC(=O)c1c(NC(=O)CSc2nnc(-c3ccccc3)o2)sc(C(C)=O)c1C | -6 | -1 | 0 | -7 | 65 | 319*
CCc1nnc(NC(=O)C2Cc3ccccc3CN2S(=O)(=O)c2cccs2)s1 (stereo not given) | 55* | 25 | 11 | 27 | -6 | 80
COc1ccc(NC(=O)COC(=O)[C@@H]2CCCN2C(=O)c2cccs2)c(OC)c1 | . | -4 | 0 | . | 6 | .
O=C(CSc1nc2ccccc2c(=O)[nH]1)c1ccc(O)c(O)c1 | 59*[fluorescence artefact?] | -4 | . | 66* | -10 | 65
COc1cc2c(cc1OC)-c1cc(NCc3ccccn3)nc(=O)n1CC2 | -10 | -1 | -1 | 48 | -4 | 513*[fluorescence artefact?]
CN1C(=O)C2(N=c3ccccc3=N2)c2ccccc21 | -3 | 2 | 2 | 91*[fluorescence artefact?] | 1 | 142
CCCC(=O)NC(C)c1nc2ccccc2n1CC (stereo not given) | 82*[fluorescence artefact?] | -5 | 1 | -11 | -2 | 98
CCOC(=O)Cn1c(C)nc2c(C(=O)OCC)sc(C)c2c1=O | . | 2 | 4 | . | 10 | .
CC1=C(C(=O)OC(C)C)C(c2ccco2)NC(=O)N1 (stereo not given) | 35 | . | 2 | 55*[fluorescence artefact?] | . | 56
CCOc1cc(C(c2c(C)[nH][nH]c2=O)c2c(C)[nH][nH]c2=O)ccc1OCc1ccc([N+](=O)[O-])cc1 | 2 | -1 | -1 | 22 | 26 | 91
